# Screening results (PubChem BioAssay)
# An excerpt weighted towards active compounds, which were near 3.5% of everything screened.
# ATG4B inh: inhibitors of human ATG4B cysteine protease; ATG4B cleavage of LC3-PLA2, NBD-HPC fluorescence, 1 h; Q9Y4P1; inhibition, % at 8.33 µM; 340,000 tested, 0.51% active; in the data active = inhibition above about 40%
# SKN-1 inh: inhibitors of C. elegans SKN-1; C. elegans VP596 Pgst-4::GFP/RFP ratio, acrylamide-induced, 24 h; inhibition, % at 21.8 µM; 360,000 tested, 0.49% active; AID 624304;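 active = interference check ratio from 0.5 to 1.5 plus GFP to RFP signal ratio inhibition reaching or exceeding a fixed threshold, cut at about 30% in these data, passing the limit was not always enough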
# CHRM1 PAM: potentiates human M1 receptor response to acetylcholine; P11229; 360,000 tested, 0.088% active; activation, % at 3 µM; CHO-K1 hM1, Fluo-8 calcium fluorescence, ACh EC20; 0% = ACh EC20, 100% = maximal ACh; in the data active = activation above about 19%, passing the limit was not always enough
# Target sequence (P11229 whole entry, looked up): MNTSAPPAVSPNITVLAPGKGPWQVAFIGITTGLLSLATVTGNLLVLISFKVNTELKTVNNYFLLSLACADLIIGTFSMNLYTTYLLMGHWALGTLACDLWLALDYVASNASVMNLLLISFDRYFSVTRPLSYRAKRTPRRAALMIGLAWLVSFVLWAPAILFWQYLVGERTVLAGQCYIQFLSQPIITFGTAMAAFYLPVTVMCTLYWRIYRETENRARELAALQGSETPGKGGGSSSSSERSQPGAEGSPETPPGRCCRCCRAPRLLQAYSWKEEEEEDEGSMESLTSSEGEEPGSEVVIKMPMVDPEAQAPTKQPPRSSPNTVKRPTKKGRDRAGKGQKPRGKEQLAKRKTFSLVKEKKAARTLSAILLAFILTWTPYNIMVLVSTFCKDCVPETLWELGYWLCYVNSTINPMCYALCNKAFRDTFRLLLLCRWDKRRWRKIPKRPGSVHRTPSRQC
# Myeloid diff MLP: myeloid differentiation induction. ER-HoxA9 myeloid progenitors, lysozyme-GFP differentiation, flow cytometry. calls only at 10 µM. 360,000 tested, 1% active. AID 624256;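 active = normalized GFP-positive differentiation at or above the plate's own cutoff, the solvent-only control mean plus 3 SD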;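 note: cells exposed to compound for four days before flow analysis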
# M1 antag: antagonists of human M1 muscarinic receptor. 360,000 tested, 1.3% active. CHO-K1 hM1, Fluo-8 calcium fluorescence, ACh EC80 antagonist. inhibition, % at 3 µM;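 active = percent inhibition above its own plate's cutoff, namely the mean of that plate's compound wells plus 3 SD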;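 note: peak over basal fluorescence ratio during 140 s after agonist addition; 0% = ACh EC80 plus DMSO and 100% = DMSO alone without agonist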
# M1 ag: human M1 muscarinic receptor agonism | P11229 | CHO-K1 hM1, Fluo-8 calcium fluorescence, agonist mode; 0% DMSO, 100% acetylcholine EC100 | activation, % at 3 µM | 360,000 tested, 0.33% active;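 active = activation above the run's mean compound activation plus 3 SD, cut at about 16% in these data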;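 note: peak over basal fluorescence ratio within a 140 s kinetic read after compound addition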
# An asterisk follows results filed as active; i = inactive; · = no result given; + = active, no number.
SMILES,ATG4B inh,SKN-1 inh,CHRM1 PAM,Myeloid diff MLP,M1 antag,M1 ag
CC(C)Oc1cccc(C(=O)C2CCCN(Cc3cccn3-c3ccccn3)C2)c1 (stereo not given),7,-2,-23,i,41*,-4
CCN(CC)CCSC(=O)C(c1ccccc1)c1ccccc1,·,-2,-26,i,101*,-9
CCOC(=O)C1=C(C)N=c2s/c(=C/c3ccc(OCC(=O)O)cc3)c(=O)n2C1c1cc(OC)c(OC)c(OC)c1 (stereo not given),0,9,13,i,-2,1
CC1(C(=O)Nc2ccc3c(c2)OCO3)CCN1C(=O)Cc1cccc2ccccc12 (stereo not given),·,17,3,i,-7,1
COc1ccc(CNC(=O)CSc2n[nH]c(N)n2)cc1,-11,5,10,i,5,1
COc1cccc(C(C)(O)c2nc(-c3ccc(F)cc3OC)cs2)c1 (stereo not given),·,11,-6,i,11,-3
Cn1ccsc1=NC(=O)c1ccc(OC(F)(F)F)cc1,5,51*,15,i,-26,2
CC(C)c1ccc(OCCCCN2CCCCC2)cc1,-7,2,-25,i,60*,-8
Cc1cc2ccccc2n1CCNC(=O)C(C)(C)C,-20,44,-14,i,33*,-4
Cc1ccc(C(=O)C2C(=O)C3CCC2C3)cc1 (stereo not given),·,12,-7,i,2,-3
COC(=O)CN1C(=S)N(c2ccc(Cl)cc2)C(=O)C1CC(=O)Nc1ccc(Cl)cc1 (stereo not given),-13,19,7,i,-4,-3
O=C(C[n+]1ccccc1)N1c2ccccc2Sc2ccccc21,1,-5,-38,i,100*,-15
O=C1c2ccccc2C(=O)N1CC#CCN1CCN(C(c2ccccc2)c2ccccc2)CC1,-2,22,-9,i,-2,-6
O=C(Nc1ccccc1NC(=O)NC1CCCCC1)NC1CCCCC1,11,-8,12,i,-12,-5
O=C(Nc1ccc(N2CCOCC2)c(Cl)c1)c1cc(F)c(F)cc1Cl,-1,14,-5,i,6,-5
OC(C#CCCN1CCCCC1)(c1ccccc1)c1ccccc1,2,9,-27,i,99*,-3
O=C(COc1cccc(F)c1)N1c2ccccc2Sc2ccccc21,10,13,-4,i,2,-9
CCOc1ccccc1N1CCN(C(=O)C2c3ccccc3Oc3ccccc32)CC1,-8,9,2,i,-3,-2
CN(C(=S)Nc1ccc(Oc2ccccc2)cc1)C1CCCCC1,7,-7,-26,i,39*,-9
c1ccc(C(c2ccccc2)N2CCN(Cc3nnnn3C3CCCC3)CC2)cc1,-3,14,-12,i,-1,-6
CCC(C(=O)c1ccc2ncccc2c1)c1ccccc1 (stereo not given),-9,4,-27,i,35*,-10
Cc1ccc(C(=O)N(Cc2nnc(-c3ccccc3Cl)o2)C2CC2)o1,·,6,4,i,-12,-7
Oc1cc2c(c(Cl)c1O)CCNCC2c1ccccc1 (stereo not given),-4,42*,-6,i,-11,-6
O=C(NCC(=O)N1CCN(S(=O)(=O)c2ccc3c(c2)OCCO3)CC1)c1ccccc1Cl,-5,-14,14,i,-7,-2
C=CCN1[C@@H](Cc2ccccc2)COc2cc(N3CCSCC3)ccc2S1(=O)=O,·,8,·,i,·,·
SMILES,ATG4B inh,SKN-1 inh,CHRM1 PAM,Myeloid diff MLP,M1 antag,M1 ag
CCS(=O)c1ccccc1C(=O)OCC(=O)Nc1ccc2ccccc2c1 (stereo not given),-7,7,-3,i,-8,1
COCCNC(=O)c1cccc(OC2CCN(Cc3ccc(C(=O)OC)cc3)CC2)c1,2,6,-17,i,71*,19*
O=C(NC1CCSc2ccccc21)c1cccc(Cl)c1 (stereo not given),1,-9,-2,i,-5,-6
COc1ccc(/C=C(\C#N)C(=O)Nc2ccc3[nH]c(=O)[nH]c3c2)cc1,0,-9,3,i,-2,-2
CC(OC(=O)/C(C#N)=C/c1ccc(N(C)C)cc1)C(=O)N(C)Cc1ccccc1 (stereo not given),2,62,-17,i,30*,15
C=CCn1c(C)cc(C(=O)CSc2nnc(-c3cccc(S(=O)(=O)N(CC)CC)c3)o2)c1C,-1,8,3,i,-31,-4
Nc1nc(-c2ccc(Oc3ccccc3)cc2)cs1,13,44*,0,i,-1,-3
O=C(c1ccc(Cl)c(Cl)c1)N1CCC(=O)N(C(COCc2cccc(Cl)c2)Cc2ccccc2)CC1 (stereo not given),4,-4,5,+,-1,-4
CCCn1nnnc1NCc1ccc(N2CCCC2)cc1,2,5,-27,i,58*,-7
Cc1[nH]n(-c2ccccc2)c(=O)c1/C=N/c1ccccn1,0,51*,5,i,-11,0
CC(C)OCc1ccc(C(=O)N2CCN(CC(=O)N3CCCC3)CC2)cc1,-1,16,16,i,-20,0
CCN(CC)CCNC(=O)C12CC3CC(CC(C3)C1)C2,-10,9,-5,+,9,-6
COc1ccc2c(c1)OC[C@H]1[C@H]2N2C(=O)c3cc(F)ccc3NC(=O)[C@@]2(C)[C@H]1c1ccccc1,3,30,-30,i,83*,-7
CCC1=NN2C(=N)/C(=C\c3ccc(SCc4ccco4)o3)C(=O)N=C2S1,17,50,7,i,-10,4
CC(C)(C)C(=O)NC(=S)NNC(=O)c1ccc(Cl)cc1Cl,6,9,-24,i,87*,117*
S=C(Nc1ccccc1)Nc1nc2ccccc2n1CCOc1ccc(Cl)cc1,2,59*,3,i,-9,-8
O=S1(=O)CC=C(CSc2nc3ccccc3[nH]2)C1,1,-1,-19,i,26*,-11
O=C(Nc1ccc2c(c1)OCO2)c1noc2c1CCCC2,-1,-2,5,i,-3,-10
Cc1n[nH]c(C)c1CCNCc1ccc(OCC(O)CN2CCCCC2)cc1 (stereo not given),9,-10,-8,i,5,-15
